The text below walks through data of PubChem BioAssay (NCATS).

The structures appear in SMILES notation. Values joined by “and” are separate entries in the source; they are usually repeats but may differ in a detail not shown here. Equal entries are not always repeated. Inconclusive results are not listed. A structure can be active in one record and inactive in another. Active and inactive are the calls of the source. Unless noted, calls follow the shape of the dose curve; as a rule, active = well fitted curve in the direction sought with a large enough effect; inconclusive = small, poorly fitted or top-dose-only effect, or another doubt; inactive = no such curve, though single readings can be large; an effect the other way counts as inactive or inconclusive.

For test [1], the system named is Zika virus NS2B-NS3 protease (unlinked complex). Description: Primary screen GU Rhodamine qHTS for Zika virus inhibitors: Unlinked NS2B-NS3 protease assay (AID 1347159). Also: % is scaled to controls: 0 for no effect and ±100 for the full control effect; nearly all actives have a fitted effect of over 60% in size. The gist of the method:
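Percent inhibition derives from the 15-min fluorescence change (ex 480, em 540 nm), normalized to no-enzyme and no-inhibitor wells. Reactions contained 25 nM NS2B-NS3 complex and 1.5 microM substrate in 10 mM Tris-HCl pH 8.0.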
For orientation: Quantitative high-throughput screening tests each substance at several concentrations.

Test [2] has as its system Zika virus NS2B-NS3 protease (linked construct). Put plainly: Primary screen NINDS Rhodamine qHTS for Zika virus inhibitors (AID 1347160). Also: % is scaled to controls: 0 for no effect and ±100 for the full control effect; nearly all actives have a fitted effect of over 55% in size. Summed up:
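In 10 mM Tris-HCl pH 8.0 containing 0.01% Tween 20, linked NS2B-NS3 protease (25 nM final) is exposed to test compounds for 15 min. Cleavage of 1.5 microM Rhodamine110 substrate is tracked by fluorescence over 15 min.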

In test [3] the target is Calcium and integrin-binding protein 1 (Homo sapiens) (UniProt Q99828). Put plainly: Primary qHTS for Identification of Calcium Integrin Binding Protein 1 (CIB1) Competitor (AID 1508620).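 Also: GST tagged CIB1 binding a fluorescein labelled alphaIIb integrin peptide tracer; top concentration of the series differs between compounds; % is scaled to controls: 0 for no effect and ±100 for the full control effect.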 Summed up:
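Fluorescence polarization competition: CIB1-GST (1 uM final) preincubated with compound 15 min at room temperature, then FITC-labeled alphaIIb peptide (100 nM final) added for another 15 min. Polarization read at Ex 480/Em 540.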

Test [4] is described as follows: Primary qHTS for inhibitors of nuclear receptor binding SET domain protein 2 (NSD2) in an isogenic RCH-ACV NSD2 p.E1099K mutant (9B) (AID 1645876). Also: nearly all actives have a fitted effect of over 70% in size. Also: potency is read from the fitted curve at half-maximal effect.
Test [5] can be described thus: Primary qHTS for inhibitors of nuclear receptor binding SET domain protein 2 (NSD2) in an RCH-ACV wild type WT cells (2C) (AID 1645877). Also: nearly all actives have a fitted effect of over 70% in size. Also: potency is read from the fitted curve at half-maximal effect.
Test [6] deals with Glutathione peroxidase 1 (Homo sapiens) (UniProt P07203). Put plainly: Primary qHTS Assay for Inhibitors of Recombinant Selenoprotein Glutathione Peroxidase 1 (GPX1) (AID 1845191). Also: nearly all actives have a fitted effect of over 65% in size. Also: potency is read from the fitted curve at half-maximal effect. Summed up: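 Recombinant GPX1 (10 nM final) was preincubated with compound for 30 min at room temperature, then reacted with 1 mM GSH, 0.5 mM CHP, 0.5 mM NADPH and 100 nM glutathione reductase; NADPH fluorescence (340/450 nm) was read at 0 and 15 min.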

Test [7] deals with Phospholipid hydroperoxide glutathione peroxidase GPX4 (Homo sapiens) (UniProt P36969). Description: Primary qHTS Assay for Inhibitors of Recombinant Selenoprotein Glutathione Peroxidase 4 (GPX4) (AID 1845192). Also: nearly all actives have a fitted effect of over 65% in size. Also: potency is read from the fitted curve at half-maximal effect. The following applies: outcome: dose series up to 50 µM unless noted. Summed up: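 GR-coupled readout: 100 nM GR, 1 mM GSH, 0.5 mM NADPH; NADPH fluorescence (ex 340/em 450 nm) read at t=0 and after 15 min RT. GPX4 200 nM, preincubated 30 min with compound; substrate 0.5 mM CHP.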

Test [8] deals with Luciferin 4-monooxygenase (Photinus pyralis) (UniProt P08659). Put plainly: Primary firefly luciferase (FLuc) qHTS assay for identification of artifact compounds. (AID 1845220).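 Also: plate controls were DMSO vehicle for no effect and no enzyme for full effect; nearly all actives have a fitted effect of over 60% in size.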 Summed up:
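In this counter-screen for luciferase artifacts, test compounds met substrate (10 uM each luciferin and ATP) before 10 nM enzyme started the reaction. Light output was measured 5 min later.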

Test [9] concerns Nanoluciferase (engineered Oplophorus gracilirostris luciferase). Put plainly: Primary Nanoluciferase (NLuc) qHTS assay for identification of artifact compounds. (AID 1845222).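 Also: NLuc secreted into diluted conditioned medium of S16 cells; 0% = DMSO and -100% = no enzyme.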 Summed up: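 Using secreted nanoluciferase in S16 culture medium (0.22 um filtered, 1:55 dilution), compounds were preincubated 15 min at RT. Signal was generated with Nano-Glo reagent (1:100) over 5 min.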

A short description of test [10]: Primary redox qHTS assay for identification of artifact compounds. (AID 1845223).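 Also: 0% = DMSO and 100% = reference compound.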 The gist of the method:
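Amplex Red (25 uM) and HRP (250 mU/mL) in HBSS, with compounds for 15 min, then 250 uM DTT for 30 min, room temperature, dark. Fluorescence 525/598 nm read; normalized to DMSO and 10 uM DA3003; Hill fit.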

Another test has as its system HeLa. Description: Primary qHTS to identify gynecologic anti-cancer compounds using libraries of approved drugs and bioactive compounds (AID 1345084). Also: % is scaled to controls: 0 for no effect and ±100 for the full control effect; nearly all actives have a fitted effect of over 55% in size. Particulars: Gynecologic cancer cell panel viability, ATPlite luminescence, 48 h; series mostly up to 57.5 µM. The gist of the method: (§1)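 In this quantitative HTS, cell killing is estimated from loss of ATP-dependent luciferase light. Cells see five compound concentrations over a 48 h exposure.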

Another test has as its system OV90. The description is as above. The following applies: Gynecologic cancer cell panel viability, ATPlite luminescence, 48 h; series mostly up to 57.5 µM. Summed up:
as §1
Background: ATP-based viability assays read luminescence as a measure of living cells.

A short description of test [11]: P-glycoprotein substrates identified in KB-3-1 adenocarcinoma cell line, qHTS therapeutic library screen (AID 1346986). Also: nearly all actives have a fitted effect of over 60% in size.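 Also: potency is read from the fitted curve at half-maximal effect; potency is for cytotoxicity meaning loss of cell viability.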 As to activity change, negative = cytotoxicity: % is scaled to controls: 0 for no effect and ±100 for the full control effect. Summed up: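 KB-3-1 parental cells and P-gp-overexpressing KB-8-5-11 (colchicine omitted during assay) plated at 500 cells/well, dosed in dose-response, incubated 72 h at 37 degree C. CellTiter-Glo luminescence read; KB-8-5-11 also tested with tariquidar.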

Test [12] in a line: P-glycoprotein substrates identified in KB-8-5-11 adenocarcinoma cell line, qHTS therapeutic library screen (AID 1346987). Also: nearly all actives have a fitted effect of over 65% in size. Also: potency is read from the fitted curve at half-maximal effect. As to activity change, negative = cytotoxicity: % is scaled to controls: 0 for no effect and ±100 for the full control effect. Summed up: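 KB-8-5-11: colchicine-selected sub-line of KB-3-1 over-expressing P-gp; assay medium lacked colchicine. 72 h drug exposure at 37 degree C, CellTiter-Glo.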
Test [13] in a line: qHTS to identify inhibitors of the type 1 interferon - major histocompatibility complex class I in skeletal muscle: primary screen against the NCATS Mechanism Interrogation Plate v5.0 (MIPE) Libary (AID 1347411). Also: nearly all actives have a fitted effect of over 65% in size. Also: potency is read from the fitted curve at half-maximal effect. The gist of the method:
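Immortalized human C25cl48 myoblasts with HiBit knocked into endogenous HLA-B*08:01 were stimulated with 4.0 ng/ml IFN-beta and exposed to compounds (11-point 1:3 titration, top 46 uM final) for 24 hrs at 37 C; HiBiT lytic luminescence measured.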

Test [14] in a line: qHTS drug screen for cell cycle checkpoint inhibitors in PARPi-resistant BRCA-mutant ovarian cancer cell lines. (AID 1963452; calls by dose curve). The following applies: PEO1/OlaR viability, CellTiter-Glo luminescence, 96 h, stronger effect = lower value. Summed up:
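PEO1, PEO4 and PEO1/OlaR ovarian cancer cells, 600 per well, exposed 96 h at 37C to a dilution series. Viability read by CellTiter-Glo luminescence, normalized to DMSO and empty wells; activity summarized as Z-AUC.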

Test [15] in a line: Drug repurposing screens with cells derived from glioblastoma tumor samples (AID 1345199). Also: nearly all actives have a fitted effect of over 40% in size. Also: potency is read from the fitted curve at half-maximal effect. As to activity, negative = cell killing: % is scaled to controls: 0 for no effect and ±100 for the full control effect. The following applies: GBM patient neurospheres viability, ATP luminescence, 48 h. Summed up:
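Four patient lines of CD133+ GBM neurospheres were screened at several concentrations; hits were retested in those lines plus three slower-growing GBM lines, using 48-hour treatment and ATP-based viability.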

Where [16] appears, read: measured here: PEO1 parental Z-AUC.
Where [17] appears, read: at 46.1 µM (top of the series), tumour line C.

Phospholipid hydroperoxide glutathione peroxidase GPX4 (Homo sapiens), sequence (P36969 whole entry, looked up): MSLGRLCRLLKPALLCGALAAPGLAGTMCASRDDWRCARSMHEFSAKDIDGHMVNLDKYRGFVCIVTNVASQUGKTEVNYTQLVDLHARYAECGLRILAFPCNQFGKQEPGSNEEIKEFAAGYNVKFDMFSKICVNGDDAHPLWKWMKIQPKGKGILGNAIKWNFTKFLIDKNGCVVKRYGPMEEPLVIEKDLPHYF
Glutathione peroxidase 1 (Homo sapiens), sequence (P07203 whole entry, looked up): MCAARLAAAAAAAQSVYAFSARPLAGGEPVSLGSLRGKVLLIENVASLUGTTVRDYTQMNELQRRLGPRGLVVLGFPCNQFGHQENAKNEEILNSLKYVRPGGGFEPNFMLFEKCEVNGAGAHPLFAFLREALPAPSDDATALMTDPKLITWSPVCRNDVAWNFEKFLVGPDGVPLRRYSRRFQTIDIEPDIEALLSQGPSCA
Calcium and integrin-binding protein 1 (Homo sapiens), sequence (Q99828 whole entry, looked up): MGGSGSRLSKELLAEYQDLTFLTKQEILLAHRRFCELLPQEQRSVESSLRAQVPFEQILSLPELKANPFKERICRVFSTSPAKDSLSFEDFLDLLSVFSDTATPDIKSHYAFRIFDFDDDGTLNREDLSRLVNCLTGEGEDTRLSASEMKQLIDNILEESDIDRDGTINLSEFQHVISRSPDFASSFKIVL

Consider `C=C1C(=O)O[C@H]2[C@H]1[C@@H](OC(=O)/C(C)=C\C)C[C@]1(C)O[C@@H]1[C@H]1O[C@H]1C(=C)[C@H]2O`, for which the Potency entry in test [1], in [2], in test [6], in test [7], in [8] and in test [9] was “inactive” throughout. The Potency result (in test [10]; in the test with HeLa; in the test on OV90) was “inactive” each time. Further, the result in test [3] was inactive. For the same compound, the values for the Potency in test [4] and in [5] were 7.13 µM (active) and 4.5 µM (active), respectively.
As to `CC(C)=CCC/C(C)=C/CC/C(C)=C/CSc1ccccc1C(=O)O`, the Potency entry in [11], in [12], in test [13], in test [4], in [5] and in test [6] was “inactive” throughout. For the same compound, in test [7], the Potency was 16.1 µM (active). Besides, the Z-AUC in [14] is 0.993 (inactive); in [14] (setting [16]), 0.837; in [14] (measured here: PEO4 Z-AUC), 0.897.
With `NC(=O)c1nc(F)c[nH]c1=O`, the Potency entry in [11], in test [12], in test [13], in test [4] and in [5] was “inactive” in each case. The Potency in test [6] is 20.2 µM (active); in test [7], 9.04 µM (active) and 22.4 µM (active). The results for the Z-AUC in [14], in test [14] (setting [16]) and in test [14] (measured here: PEO4 Z-AUC) were -0.413 (inactive), -0.874 and -0.858, respectively.
With `CC1(C)N=C(N)N=C(N)N1c1ccc(Cl)cc1`, the Potency result in test [12] was “inactive”.
Regarding `CNS(=O)(=O)c1ccc2c(c1)/C(=C/c1[nH]c3c(c1CCCN1CCN(C)CC1)CCCC3)C(=O)N2`, the Potency entry in test [11], in test [12], in test [4], in test [6] and in [7] was “inactive” in each case. The Potency in test [13] is 20.8 µM (active); in [5] it was 16.6 µM (active). The Z-AUC in test [14] is 0.43 (inactive); in test [14] (setting [16]), 0.259; in test [14] (measured here: PEO4 Z-AUC), -0.147.
Turning to `CS(=O)(=O)CCNCc1nc(-c2ccc3ncnc(Nc4ccc(OCc5cccc(F)c5)c(Cl)c4)c3c2)cs1`, the activity change, negative = cytotoxicity in [11] was 4.91% [at 9.29 µM] (inactive). Further, the results for the outcome in test [12] and in test [6] were “inactive [at 9.29 µM]” and “inactive [at 9.52 µM]”, respectively.
In the case of `CN1CCN(CCC=C2c3ccccc3Sc3ccc(S(=O)(=O)N(C)C)cc32)CC1`, the Potency entry in test [6] was “inactive”. For the same compound, in [15] (setting [17]), the activity, negative = cell killing was 4.82% (inactive). Also, the Potency was 7.08 µM (active) in [15] (tumour line A) and 35.5 µM (active) in [15] (tumour line B).
With `CN(C)Cc1cccc(N=C(c2ccccc2)c2c(O)[nH]c3cc(C(N)=O)ccc23)c1`, the Potency entry in test [11], in test [12], in test [13], in test [5], in [6] and in [7] was “inactive” throughout. Also, the Potency in test [4] was 16.4 µM (active). The figures for the Z-AUC in [14], in test [14] (setting [16]) and in test [14] (measured here: PEO4 Z-AUC) were 0.325 (inactive), 0.627 and -0.143, respectively.
Regarding `O=C(Nc1cc(Oc2cc(F)c(NC(=O)C3(C(=O)Nc4ccc(F)cc4)CC3)cc2F)ccn1)C1CC1`, the Potency is 5.17 µM (active) in test [11]; 4.61 µM (active) in test [12]; 18.6 µM (active) in test [13]; 2.59 µM (active) and inactive in test [4]; 2.59 µM (active) and inactive in test [5]. Further, the Potency entry in [6] and in test [7] was “inactive” throughout. Also, the Z-AUC in [14] is -0.419 (inactive); in test [14] (setting [16]), 0.97; in test [14] (measured here: PEO4 Z-AUC) it was -0.43.
For the compound `N[C@@H](C(=O)N[C@@H]1C(=O)N2C(C(=O)O)=C(CSc3cn[nH]n3)CS[C@H]12)c1ccc(O)cc1`, the Potency in test [6] was 18 µM (active). Besides, the Potency result in [7] was “inactive”. Also, the activity, negative = cell killing in test [15] (at 45.9 µM (top of the series), tumour line B) is -1.12% (inactive); in test [15] (at 45.9 µM (top of the series), tumour line D) it was -13.1% (inactive); in [15] (setting [17]) it was 10.5% (inactive).
As to `NC(=O)c1sc(-c2ccsc2)cc1N`, the Potency entry in test [11], in test [12], in test [4], in test [5] and in [6] was “inactive” each time.
